{"source": "PubChem BioAssay (Tox21)", "note": "Results filed as inconclusive are left out. A call without a number means that no potency is given here. Active and inactive are the calls of the source. The call rests on the fitted dose curve."}
{"assay": "p53 small molecule agonists, cell-based qHTS assay with human liver microsomes (AID 1963577);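 further: p53 response element beta-lactamase reporter cells with liver microsomes plus NADPH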", "settings": "HCT-116 p53RE-bla with human liver microsomes, ratio, 16 h; series mostly up to 66 µM; activation: at the top concentration", "excerpt": "National Center for Advancing Translational Sciences [NCATS]\nDivision of Preclinical Innovation [DPI]\nU.S. Environmental Protection Agency [EPA]\nNational Institutes of Environmental Health Sciences [NIEHS]\nNational Toxicology Program [NTP]\nU.S. Food and Drug Administration [FDA]\np53, a tumor suppressor protein, is activated following cellular insult, including DNA damage and other cellular stresses. The activation of p53 regulates cell fate by inducing DNA repair, cell cycle arrest, apoptosis, or cellular senescence. The activation of p53, therefore, is a good indicator of DNA damage and other cellular stresses. […] The activation of the reporter gene under culture conditions can be detected by fluorescence intensity.\nTox21 Assay Protocol Summary:\nThe p53RE-bla cells were dispensed at 4,000cells/3ul/well in 1536-well black-clear bottom plates. After the assay plates were incubated at 37 C, 5% CO2 incubator for 5 hours, 23 nL of compounds dissolved in DMSO, positive controls or DMSO only was transferred to the assay plate. Following compound addition, 3 uL of human liver microsomes (XenoTech, Kansas City, KS) at final concentration of 0.5 mg/mL and 1uL of Beta-Nicotinamide adenine dinucleotide 2-phosphate (NADPH) at final concentration of 0.5 mg/mL were transferred to the assay plate. The plates were incubated at 37 C for 16 hours. 1 uL of LiveBLAzer detection mixture was added to each well and the plates were incubated at room temperature in the dark for 2 h."}
{"smiles": "O=C(NCc1cccnc1)Nc1ccc([N+](=O)[O-])cc1", "activation": "-4.76% (inactive)"}
{"smiles": "Oc1ccc(Cl)cc1", "Potency": "inactive"}
{"smiles": "OCC(O)CO", "Potency": "inactive"}
{"smiles": "NCc1cccnc1", "Potency": "inactive"}
{"smiles": "COC(=O)NC(=S)Nc1ccccc1NC(=S)NC(=O)OC", "Potency": "inactive"}
{"smiles": "CC(C)(C)C(O)(CCc1ccc(Cl)cc1)Cn1cncn1", "note": "(stereo not given)", "Potency": "inactive"}
{"smiles": "O=Cc1ccco1", "Potency": "inactive"}
{"smiles": "CCOP(=S)(OCC)Oc1cc(C)nc(C(C)C)n1", "activation": "16.9% (inactive)"}
{"smiles": "CC(C)Nc1ccc(Nc2ccccc2)cc1", "Potency": "inactive"}
{"smiles": "CC(=O)C1CCOC1=O", "note": "(stereo not given)", "Potency": "inactive"}
{"smiles": "Cc1ccccc1CCl", "activation": "0.288% (inactive)"}
{"smiles": "Nc1cc(Cl)cc(Cl)c1", "Potency": "inactive"}
{"smiles": "COC(=O)c1c(C(F)F)nc(C(F)(F)F)c(C2=NCCS2)c1CC(C)C", "activation": "-10.9% (inactive)"}
{"smiles": "CC(C)(C)C(=O)Cl", "activation": "-1.73% (inactive)"}
{"smiles": "C=CCBr", "activation": "3.06% (inactive)"}
{"smiles": "Nc1ccccc1C(=O)OCC(O)CO", "note": "(stereo not given)", "activation": "-3.05% [at 30.3 µM] (inactive)"}
{"smiles": "Cn1c(N)nc2c3cccnc3ccc21", "activation": "-2.06% (inactive)"}
{"smiles": "N#CCCCl", "Potency": "inactive"}
{"smiles": "Oc1cc(Cl)ccc1Cl", "Potency": "inactive"}
{"smiles": "N#Cc1cc(Br)c(O)c(Br)c1", "Potency": "inactive"}
{"smiles": "CC(C=O)Cc1ccc2c(c1)OCO2", "note": "(stereo not given)", "activation": "2.82% (inactive)"}
{"smiles": "Cc1ccc(O)c(C)c1", "activation": "0.428% (inactive)"}
{"smiles": "C=CCSSCC=C", "activation": "-0.76% (inactive)"}
{"smiles": "c1cc2c3c(cccc3c1)CC2", "Potency": "inactive"}
{"smiles": "Cc1cc(Cl)ccc1O", "Potency": "inactive"}
{"smiles": "Oc1ccc(Cl)c(Cl)c1", "activation": "-1.62% (inactive)"}
{"smiles": "CC(C)(C)C(=O)CCl", "Potency": "inactive"}
{"smiles": "C(=NC1CCCCC1)=NC1CCCCC1", "Potency": "inactive"}
{"smiles": "O=[N+]([O-])c1ccc(Cl)c([N+](=O)[O-])c1", "activation": "-8.45% (inactive)"}
{"smiles": "CC(C)=CC1C(C(=O)OCN2C(=O)C3=C(CCCC3)C2=O)C1(C)C", "note": "(stereo not given)", "Potency": "inactive"}
{"smiles": "CCOC(=O)C(O)(c1ccc(Cl)cc1)c1ccc(Cl)cc1", "Potency": "inactive"}
{"smiles": "CC(C)(O)C(=O)Nc1ccc([N+](=O)[O-])c(C(F)(F)F)c1", "activation": "-5.19% (inactive)"}
{"smiles": "C#CC(C)(C)NC(=O)c1cc(Cl)cc(Cl)c1", "Potency": "inactive"}
{"smiles": "CC(C)C1(C)N=C(c2nc3ccccc3cc2C(=O)O)NC1=O", "note": "(stereo not given)", "Potency": "inactive"}
{"smiles": "c1ccc(-c2cccc(-c3ccccc3)c2)cc1", "Potency": "inactive"}
{"smiles": "CNC(=O)Oc1ccccc1OC(C)C", "activation": "7.75% (inactive)"}
{"smiles": "CNC(=O)NC(O)C(Cl)(Cl)Cl", "note": "(stereo not given)", "activation": "-1.34% [at 30.3 µM] (inactive)"}
{"smiles": "N#CCCCCC#N", "Potency": "inactive"}
{"smiles": "C1=Cc2cccc3cccc1c23", "Potency": "inactive"}
{"smiles": "CN(C)CCO", "Potency": "inactive"}
